Measured values published in PubChem BioAssay (NCI).
This is part of a sample that, as a whole, favours compounds with a hit. Of some 83,000 tested, about 20% had one in any assay.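 Single-dose data. Exposure time 48 hours. Values below 10 considered active.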 A number with no mark means an inactive call. Active and inactive are the calls of the source.

What follows are compounds tested on HL-60(TB) leukemia (assay: NCI-60 one-dose screen, 48 h (100 = growth as untreated, 0 = no growth, -100 = all killed)). Settings: 10 µM unless noted.
For CCc1ccc(OCc2ccccc2C(=O)Nc2ccc3nc(C)cc(N)c3c2)cc1, the growth was -75.9% (active).
Compound Fc1ccc(-c2nc(-c3ccc(-c4nc5ccc(F)cc5[nH]4)cc3)no2)cc1 has a growth of 96.3%.
For Cc1cc2cn3c4ccc(O)cc4[nH]c(=O)c3c2cc1C, the growth was -51.9% (active).
CC(C)c1ccc(C(=O)Nc2sc3c(c2C(N)=O)CCC(=O)C3)cc1 was tested, and the growth was -11.5% (active).
O=C(CCl)Nc1ccc2c(c1)C(=O)c1ccc(NC(=O)CCl)cc1C2=O was tested, and the growth was -59.7% (active).
For CCCCc1ccc(N=Nc2ccc(OCC[N+](C)(C)C)cc2)cc1, the growth was 25.2%.
With O=C1c2cccc3cccc(c23)C(=O)N1N1C(=O)c2cccc3c(NC4CCCCC4)ccc(c23)C1=O the growth was 99.3%.
With COCc1cnccc1NC1CCCCCC1 the growth was 86.2%.
Compound COc1ccc2[nH]c(-c3ccccc3)cc2c1 has a growth of 60.7%.
O=C(O)c1cccc([N+](=O)[O-])c1O was tested, and the growth was 78.2%.
O=S1(=O)OC(c2cc(Cl)c(O)c(Br)c2)(c2cc(Cl)c(O)c(Br)c2)c2ccccc21 was tested, and the growth was 92.4%.
In the case of O=C1CCCN1C1CCN2CCCc3cccc1c32 (stereo not given), the growth is reported as 92.7%.
O=C(CN1CCN(c2ccc(Cl)cc2)CC1)N1CCN(c2nnc(-c3ccc(Cl)cc3)c(-c3ccc(Cl)cc3)n2)CC1 gave a growth of 41.4%.
Work on CCCCCCCC/C=C\CCCCCCCC(=O)Oc1cccc2cccnc12 yielded a growth of 83.9%.
CC(NCCC(c1ccccc1)c1ccccc1)c1ccccc1 (stereo not given) gave a growth of 14.6%.
For O=C(CCN1CCCCC1)c1ccc(Cl)cc1, the growth was 111%.
CC(O)c1cc[cH-]c1.[Fe+2].c1cc[cH-]c1 (stereo not given) was tested, and the growth was 92.9%.
In the case of COC(=O)c1c2c(c(C)[n+]([O-])c1C)C(=O)C(NCc1ccc(F)c(Cl)c1)=CC2=O, the growth is reported as -54.6% (active).
COc1cc(Nc2nc(NCCN)nc3cc[nH]c(=O)c23)cc(OC)c1 gave a growth of 71.8%.
CCCCCCCCCCCCCC[N+](C)(C)CCCCCCCCCCCCCC gave a growth of 46.6%.
For Clc1ccc2c(NCCNc3nc(N4CCCC4)nc4ccccc34)ccnc2c1, the growth was -70% (active).
Work on COc1ccc(-c2nc3sc4c(c3c(=O)[nH]2)CCCCCC4)cc1 yielded a growth of 29%.
Compound c1ccc([P+](c2ccccc2)(c2ccccc2)c2ccc3c4ccc([P+](c5ccccc5)(c5ccccc5)c5ccccc5)c5cccc(c6cccc2c63)c54)cc1 has a growth of 11.2%.
O=C1Nc2ccc(F)cc2/C1=C/c1nc(-c2ccc(F)cc2)n2ccccc12 gave a growth of 103%.
In the case of C=C1C(=O)O[C@H]2[C@H]1CC/C(COC(=O)c1ccc(Cl)nc1)=C\CC[C@@]1(C)O[C@@H]21, the growth is reported as -55.1% (active).
